Our source for the growth values is PubChem BioAssay (NCI).

SMILES strings stand for the structures. Where “and” joins values, the source holds several entries; their conditions need not be identical. Equal values may be shown once. Compounds without any hit were thinned out: in the full panel of roughly 83,000, 20% have a hit.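 Plates (96-well) were seeded with cells, treated with compound at one concentration, and incubated for 48 hours before percent growth was determined.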 Unmarked numbers belong to inactive results. Calls of active or inactive are those of the source. The calls were made as follows: active = growth percent below 10; inactive = the rest.

This test relates to MDA-MB-468 breast. The experiment in a line: NCI-60 one-dose screen, 48 h (100 = growth as untreated, 0 = no growth, -100 = all killed). The following applies: 10 µM unless noted.
Take `CCOC(=O)CNS(=O)(=O)CC(=O)c1ccccc1`: the growth was 54.1%.
The same measure for `COc1ccc2[nH]cc(-c3cc(N)n4nc(-c5c[nH]c6ccc(OC)cc56)cc4n3)c2c1`: -47.9% (active).
Turning to `O=C(CC12CC3CC(CC(C3)C1)C2)NCCOCCOCCNC(=O)c1cc2c(o1)C(=O)c1ccccc1C2=O`, the growth was -60.7% (active).
Take `CC/C(Cc1ccccc1)=C(\c1ccc(OCCN2CCCCCC2)cc1)c1ccc(OC(=O)NCc2ccccc2)cc1`: the growth is 53.3%.
Take `C/C(=N\N=C(/C)c1cccc([N+](=O)[O-])c1)c1cccc([N+](=O)[O-])c1`: the growth was 86.1%.
With `COc1cc(C2C3=C(COC3=O)N(CCO)c3cc4c(cc32)OCCO4)cc(OC)c1O` (centres undefined), the growth was -24.4% (active).
The value for `Cc1c(O)nc(N)[nH]c1=O` was 105%; that for `N=C(N)c1ccc(OCCCCCCCCCCOc2ccc(C(=N)N)cc2)cc1` was -75.6% (active).
With `Nc1cccc2c1C(=O)c1cccc(NC(=O)c3ccccc3)c1C2=O`, the growth was 10.6%.
For the molecule `ON=C1CCCCCCCC1`, the growth is 102% and 107%.
`CC(=O)OC[C@H]1O[C@H](OC(C)=O)[C@H](NC(=O)/C=C/CCl)[C@@H](OC(C)=O)[C@@H]1OC(C)=O`: the growth is 75.3%.
Turning to `O=S(=O)(NCCCNc1cc(-c2cn(-c3ccccc3)nc2-c2cccc(O)c2)ccn1)c1cccc(F)c1`, the growth is 7.62% (active).
`CC(C)(C)c1ccc(C(=O)Nc2sc3c(c2C(N)=O)CCC(O)C3)cc1` (centres undefined): the growth was 32.3%.
As to `Cc1ccc2nc(NC(=O)CSC(=S)N3CCN(c4ccccc4)CC3)sc2c1`, the growth was 101%.
